From PubChem
Only some compounds are listed: those with a hit (about 3.5% of all), similar ones and a draw of the others.
TEAD-YAP inh = TEAD-YAP interaction inhibition; HEK-TIYL cells, TEAD-Gal4/YAP UAS-luciferase luminescence; inhibition, % at 9.12 µM; 1.4% of 640,000 active; in the data active = inhibition above about 32%;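 note: 0% = median of test compound wells and 100% = reference inhibitor wells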
GPR151 activ = human GPR151 activation | Q8TDV0 | PathHunter beta-arrestin GPR151 cells, luminescence | AID 1508602 | activation, % at 11.2 µM | 1% of 650,000 active; in the data active = activation above about 4.9%;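 note: 0% = median of compound wells and 100% = cells with positive control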
Target sequence (Q8TDV0 whole entry, looked up): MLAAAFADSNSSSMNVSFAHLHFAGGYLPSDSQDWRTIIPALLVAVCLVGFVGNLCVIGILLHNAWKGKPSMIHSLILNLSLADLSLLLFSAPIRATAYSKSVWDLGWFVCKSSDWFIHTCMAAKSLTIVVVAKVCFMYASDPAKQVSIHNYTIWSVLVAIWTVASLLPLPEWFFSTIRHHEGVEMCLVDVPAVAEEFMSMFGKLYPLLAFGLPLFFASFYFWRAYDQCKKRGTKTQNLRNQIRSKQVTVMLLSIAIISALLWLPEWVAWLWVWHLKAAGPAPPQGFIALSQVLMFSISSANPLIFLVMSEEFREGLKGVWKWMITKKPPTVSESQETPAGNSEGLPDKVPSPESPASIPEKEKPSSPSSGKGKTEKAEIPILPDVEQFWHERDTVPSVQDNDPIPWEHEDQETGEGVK
FBW7 act = human FBW7 E3 ligase activation, primary screen; Q969H0; AlphaScreen FBW7–phospho-cyclin E peptide binding, activator screen; normalized activity (activation), % at 26.1 µM; 0.13% of 650,000 active; in the data active = normalized activity above about 1.9%;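 note: purified mutant Fbw7 with reduced substrate affinity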
MITF primary = inhibitors of human MITF. AID 1259374. AlphaScreen MITF homodimerization, bead proximity signal. inhibition, % at 2.6 µM. 0.91% of 650,000 active; in the data active = inhibition above about 50%;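 note: 0% = vehicle wells with protein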
Active calls of the source: *; ! = not confirmed by another sample.

For Cc1nc(-c2ccccn2)cc(N2CCCCC2)n1 the results were TEAD-YAP inh 39.6*, GPR151 activ 0.0, FBW7 act -0.6 and MITF primary -4.8.
Screening O=C(CCl)NCC1(c2ccccc2)CCCC1 returned TEAD-YAP inh 57.5*, GPR151 activ 0.2, FBW7 act 1.6 and MITF primary 7.1.
Cc1cccc(NC(=O)/C(=C/c2cccc([N+](=O)[O-])c2)NC(=O)c2ccc(F)cc2Cl)c1 was read as TEAD-YAP inh 5.7, GPR151 activ 0.1, FBW7 act 0.0 and MITF primary -1.7.
`COc1cccc(/C=N/NC(=O)c2nnn(-c3nonc3N)c2C)c1O` gave TEAD-YAP inh 74.5*, GPR151 activ 1.2, FBW7 act -0.1 and MITF primary 4.6.
For CCOc1ccc(NC(=O)CSc2nc3n[nH]c(C)c3c(=N)n2-c2cccc(OC)c2)cc1 the results were TEAD-YAP inh 33.0*, GPR151 activ 0.6, FBW7 act 0.2 and MITF primary -0.6.
Screening N#CCC(=O)N/N=C/c1cn(CC(=O)Nc2ccc(F)cc2)c2ccccc12 returned TEAD-YAP inh 10.8, GPR151 activ 1.7, FBW7 act 0.0 and MITF primary 1.0.
For CCn1c(Cc2ccccc2)nnc1SCC(=O)NC(C)(C)C the results were TEAD-YAP inh -16.7, GPR151 activ 1.6, FBW7 act -0.1 and MITF primary -1.8.
For CCCN(CCC)c1nc(N)ncc1[N+](=O)[O-] the results were TEAD-YAP inh 59.0*, GPR151 activ -1.2, FBW7 act 0.4 and MITF primary 5.0.
For COc1cc(Cn2c(-c3nonc3N)nc3ccccc32)ccc1C the results were TEAD-YAP inh 51.1*, GPR151 activ -0.7, FBW7 act -0.2 and MITF primary 2.0.
Screening CCC1=[N+](CC(=O)c2ccccc2)CCn2cccc21 returned TEAD-YAP inh -3.7, GPR151 activ -0.8, FBW7 act 2.5* and MITF primary 11.2.
`CCOC(=O)C(CC)/C(C)=N\NC(=O)c1ccccc1[N+](=O)[O-]` (stereo unspecified) gave TEAD-YAP inh 1.7, GPR151 activ 0.4, FBW7 act 0.8 and MITF primary 8.7.
COc1ccc(N2CCN(C(=O)c3ccc(CS(=O)c4ccccc4)o3)CC2)cc1 (stereo unspecified) was read as TEAD-YAP inh 45.8*, GPR151 activ 0.2, FBW7 act -0.2 and MITF primary 8.5.
Cc1ccccc1Cn1c(=O)c2c(nc3n2CCCN3C2CCCCC2)n(C)c1=O was read as TEAD-YAP inh -2.2, GPR151 activ -0.5, FBW7 act 0.1 and MITF primary 8.3.
For CC(=O)c1cccc(NC(=O)CSc2nnc3c4ccccc4n(CCc4ccccc4)c3n2)c1 the results were TEAD-YAP inh 40.3*, GPR151 activ 1.9, FBW7 act 0.0 and MITF primary 1.8.
For O=C(Nc1cc(Cl)ccc1Cl)c1cnccn1 the results were TEAD-YAP inh -4.3, GPR151 activ -1.1, FBW7 act 0.0 and MITF primary 0.8.
For O=[N+]([O-])c1ccc2[nH]c(O)c(N=Nc3ccc(S(=O)(=O)O)cc3)c2c1 the results were TEAD-YAP inh -8.2, GPR151 activ -0.9, FBW7 act -0.3 and MITF primary 59.7*.
COc1ccc(/C=C/C(=O)Nc2cc([N+](=O)[O-])ccc2F)cc1OC was read as TEAD-YAP inh 3.4, GPR151 activ -0.4, FBW7 act -0.1 and MITF primary 7.6.
`O=C(Nc1ccc(F)c(F)c1)c1ccc(F)c(S(=O)(=O)N2CCCc3ccccc32)c1` gave TEAD-YAP inh 43.1*, GPR151 activ 0.6, FBW7 act 0.0 and MITF primary -14.1.
OCC1CCCCN1Cc1cc(Cl)c2cccnc2c1O (stereo unspecified) (tested in a mixture with another compound) was read as TEAD-YAP inh 76.2*, GPR151 activ -0.3, FBW7 act -0.3 and MITF primary 65.8*.
For CSc1ncccc1C(=O)Nc1cccc(C#N)c1 the results were TEAD-YAP inh 8.3, GPR151 activ -0.3, FBW7 act 0.4 and MITF primary 6.2.
`COc1ccc(-c2csc3ncn(-n4c(C)ccc4C)c(=O)c23)cc1OC` gave TEAD-YAP inh 3.8, GPR151 activ 0.6, FBW7 act -0.1 and MITF primary 9.3.
Screening Cc1ccc(NC(=O)CSc2ccc3nnc(-c4cccc(F)c4)n3n2)c(C)c1 returned TEAD-YAP inh -6.0, GPR151 activ 1.8, FBW7 act 0.0 and MITF primary 1.7.
Screening Cc1ccccc1OCC(=O)Nc1ccc2c(c1)OCC(C)(C)C(=O)N2 returned TEAD-YAP inh -2.5, GPR151 activ -0.9, FBW7 act -0.1 and MITF primary 3.6.
Oc1ccc(Br)c(C(Nc2ccccn2)c2ccc3cccnc3c2O)c1 (stereo unspecified) was read as TEAD-YAP inh 84.5*, GPR151 activ -0.4, FBW7 act -0.3 and MITF primary 12.4.
Screening O=C(Cn1cnc2c(nnn2Cc2ccc(Cl)cc2)c1=O)N1CCOCC1 returned TEAD-YAP inh 3.9, GPR151 activ -0.2, FBW7 act 0.1 and MITF primary 7.1.
Screening CCOC(=O)Cc1ccc(N(Cc2ccc(Cl)cc2)S(=O)(=O)c2cccc(Cl)c2)cc1 returned TEAD-YAP inh -6.7, GPR151 activ 1.4, FBW7 act 0.1 and MITF primary -8.1.
`Cc1nc2ccccn2c1C(=O)N1CCN(c2cccc(C(F)(F)F)c2)CC1` gave TEAD-YAP inh 58.4*, GPR151 activ 4.6, FBW7 act -0.1 and MITF primary 3.4.
For CN1C(C(=O)Nc2ccccn2)=C(O)c2sccc2S1(=O)=O the results were TEAD-YAP inh -4.5, GPR151 activ -0.3, FBW7 act 2.0*! and MITF primary 8.8.
For CCOc1ccc2nc(N3CCN(S(=O)(=O)c4ccccc4)CC3)sc2c1 the results were TEAD-YAP inh 13.4, GPR151 activ -0.1, FBW7 act 0.1 and MITF primary 1.8.
For C=CCNC(=S)NNc1nc(Nc2ccccc2)nc(N2CCCCC2)n1 the results were TEAD-YAP inh 33.9*, GPR151 activ 1.2, FBW7 act 0.0 and MITF primary 14.9.
`Cc1cc(C2C(C#N)=C(N)N(N(C)C)C3=C2C(=O)CC(c2ccccc2)C3)c(C)s1` (stereo unspecified) gave TEAD-YAP inh 55.4*, GPR151 activ -0.3, FBW7 act 0.1 and MITF primary -7.2.
Screening CCOC(=O)C1=C(C)Nc2nnnn2C1c1cc(Br)c(OC)c(OC)c1 (stereo unspecified) returned TEAD-YAP inh 53.4*, GPR151 activ 1.0, FBW7 act 0.9 and MITF primary 2.8.
`O=C(NC1CC1)c1ccc(-c2nc(Nc3ccc(Oc4ccccc4)cc3)c3ncn(-c4ccsc4)c3n2)cc1` gave TEAD-YAP inh -1.9, GPR151 activ 1.1, FBW7 act -0.1 and MITF primary 13.6.
CCOc1ccc(/C=C2/C(=O)NC(=O)N(Cc3ccc(F)cc3)C2=O)cc1 was read as TEAD-YAP inh -3.8, GPR151 activ -1.5, FBW7 act -0.6 and MITF primary -16.8.
`O=C(CN1C(=O)c2ccccc2C1=O)OCC(=O)c1ccc(OC(=O)c2ccccc2)cc1` gave TEAD-YAP inh -1.7, GPR151 activ -0.2, FBW7 act 0.2 and MITF primary 18.9.
`Cc1cc(NCc2cccc(C(F)(F)F)c2)nc(Oc2ccccc2)n1` gave TEAD-YAP inh 66.5*, GPR151 activ 2.2, FBW7 act 1.1 and MITF primary 17.9.
